Measured values reported in PubChem BioAssay (Tox21).
Results filed as inconclusive are left out. Values without a mark were called inactive. Active and inactive are the calls of the source. Unless noted, calls come from the whole dose curve; as a rule, active = well fitted curve in the direction sought with a large enough effect in the repeat runs; inconclusive = weak or mixed curves; inactive = no such curve, though single readings can be large; an effect the other way counts as inactive or inconclusive.

System: not listed separately
Assay: qHTS assay to identify small molecule antagonists of the androgen receptor (AR) signaling pathway using the MDA cell line in the presence of 0.5 nM R1881 - cell viability counter screen (AID 1259242); note: nearly all actives have a fitted effect of over 45% in size
Conditions: MDA-kb2 viability, CellTiter-Fluor protease fluorescence, 16 h; series mostly up to 92.4 µM; viability change, negative = cytotoxic: at the top concentration
Method in brief: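 Human breast carcinoma MDA-kb2 cells, cultured without CO2, receive compounds alongside 0.5 nM (final) R1881 agonist. After 16 hr at 37C, viability is taken as live-cell protease signal.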
% is set by controls: 0 for no effect and ±100 for the full control effect.

In order of rising “viability change, negative = cytotoxic” value:
1. CCCCOCC(C)O (stereo not drawn)  -4.6%
2. C=CC(=O)CCCCC  -1.07%
3. CC(Oc1cc(Cl)ccc1Cl)C(=O)O (stereo not drawn)  -0.924%
4. CCCc1ccc(O)cc1  -0.624%
5. OCCN1CCOCC1  -0.103%
6. CC(=O)C(C)O (stereo not drawn)  0.0675%
7. CCC(=O)CC  0.229%
8. O=C1CCCCO1  0.384%
9. Cc1ccc(C(C)NC(=O)[C@@H](NC(=O)OC(C)C)C(C)C)cc1 (stereo partly drawn)  0.437%
10. COC(=O)/C=C\C(=O)O  0.532%
11. CCC/C=C(\C=O)CC  0.841%
12. CC(C)OC(=O)CCC(=O)OC(C)C  1.57%
13. CC(=O)O[C@@H]1CC2CCC1(C)C2(C)C (stereo partly drawn)  1.78%
14. COC(C)(OC)OC  2.54%
15. Cc1ccnc(N)c1  3.27%
16. O=C(Cl)c1ccccc1[N+](=O)[O-]  3.31%

In order of rising “viability change, negative = cytotoxic” value:
1. Nc1nnnn1-c1ccccc1  -4.43% [at 42.5 µM]
2. COc1cc(OC)nc(O[C@H](C(=O)O)C(OC)(c2ccccc2)c2ccccc2)n1  -2.7% [at 42.5 µM]
3. CCC(=O)Oc1ccc2c(c1)CC[C@@H]1[C@@H]2CC[C@@]2(C)[C@H]1C[C@@H](OC(=O)CC)[C@@H]2OC(=O)CC  0.307% [at 42.5 µM]
4. [O-][n+]1cccc(/C(Cl)=N/OC[C@@H](O)CN2CCCCC2)c1  5.76% [at 42.5 µM]
5. OC[C@H]1O[C@@H](O[C@@H]2[C@@H](CO)O[C@](O)(CO)[C@H]2O)[C@H](O)[C@@H](O)[C@H]1O  9.52% [at 42.5 µM]

Molecular target: Androgen receptor (Homo sapiens) (UniProt P10275)
Sequence (P10275 whole entry, looked up): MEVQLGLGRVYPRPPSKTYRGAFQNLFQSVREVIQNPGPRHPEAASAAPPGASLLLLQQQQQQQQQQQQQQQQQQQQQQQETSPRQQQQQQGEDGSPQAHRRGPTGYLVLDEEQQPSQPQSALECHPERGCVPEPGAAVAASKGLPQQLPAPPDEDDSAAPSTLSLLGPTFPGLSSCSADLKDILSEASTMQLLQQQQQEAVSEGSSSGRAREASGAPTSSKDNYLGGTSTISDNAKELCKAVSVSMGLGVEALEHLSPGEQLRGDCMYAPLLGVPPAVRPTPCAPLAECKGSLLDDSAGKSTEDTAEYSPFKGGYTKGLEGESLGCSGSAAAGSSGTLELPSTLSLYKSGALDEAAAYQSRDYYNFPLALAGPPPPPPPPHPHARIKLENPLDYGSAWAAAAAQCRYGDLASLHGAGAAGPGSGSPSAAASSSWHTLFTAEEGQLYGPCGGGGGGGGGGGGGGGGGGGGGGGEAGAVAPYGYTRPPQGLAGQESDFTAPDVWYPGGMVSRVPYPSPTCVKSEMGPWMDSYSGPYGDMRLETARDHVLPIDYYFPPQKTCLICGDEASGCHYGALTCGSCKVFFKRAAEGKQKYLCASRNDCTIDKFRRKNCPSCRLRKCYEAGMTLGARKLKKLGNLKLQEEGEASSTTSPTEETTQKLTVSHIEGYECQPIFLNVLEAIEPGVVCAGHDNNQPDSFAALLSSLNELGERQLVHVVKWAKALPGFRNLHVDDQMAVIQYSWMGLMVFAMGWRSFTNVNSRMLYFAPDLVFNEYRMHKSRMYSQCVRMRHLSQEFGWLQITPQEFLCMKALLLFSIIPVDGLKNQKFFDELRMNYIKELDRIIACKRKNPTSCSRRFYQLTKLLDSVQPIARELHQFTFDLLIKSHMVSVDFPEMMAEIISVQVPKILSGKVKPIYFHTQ
Assay: qHTS assay to identify small molecule antagonists of the androgen receptor (AR) signaling pathway using the MDA cell line in the presence of 0.5 nM R1881 (AID 1259243); note: nearly all actives have a fitted effect of over 50% in size; note: potency is the fitted concentration of half-maximal effect
Conditions: MDA-kb2 MMTV-luciferase, R1881 0.5 nM, 16 h; series mostly up to 92.4 µM; activity, negative = inhibition: at the top concentration
Method in brief: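 Cells: MDA-kb2 (MMTV-luc). Stimulus: 0.5 nM R1881. Time: 16 hr, 37C, no CO2. Detection: ONE-Glo luminescence after 30 min at RT.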

In order of rising “activity, negative = inhibition” value:
1. O=C(Cl)c1ccccc1[N+](=O)[O-]  -8.71%
2. CC(=O)O[C@@H]1CC2CCC1(C)C2(C)C (stereo partly drawn)  -0.187%
3. CC(Oc1cc(Cl)ccc1Cl)C(=O)O (stereo not drawn)  1.68%
4. COC(C)(OC)OC  7.65%

In order of rising “activity, negative = inhibition” value:
1. Nc1nc(-c2ccccc2)c(Br)c(=O)[nH]1  -17.5% [at 42.5 µM]
2. COc1cc(OC)nc(O[C@H](C(=O)O)C(OC)(c2ccccc2)c2ccccc2)n1  -12.7% [at 42.5 µM]
3. OC[C@H]1O[C@@H](O[C@@H]2[C@@H](CO)O[C@](O)(CO)[C@H]2O)[C@H](O)[C@@H](O)[C@H]1O  1.36% [at 42.5 µM]
4. [O-][n+]1cccc(/C(Cl)=N/OC[C@@H](O)CN2CCCCC2)c1  2.76% [at 42.5 µM]

In the case of `CCC(=O)Oc1ccc2c(c1)CC[C@@H]1[C@@H]2CC[C@@]2(C)[C@H]1C[C@@H](OC(=O)CC)[C@@H]2OC(=O)CC`, the Potency is reported as 8.41 µM (active).

Molecular target: Estrogen receptor (Homo sapiens) (UniProt P03372)
Sequence (P03372 whole entry, looked up): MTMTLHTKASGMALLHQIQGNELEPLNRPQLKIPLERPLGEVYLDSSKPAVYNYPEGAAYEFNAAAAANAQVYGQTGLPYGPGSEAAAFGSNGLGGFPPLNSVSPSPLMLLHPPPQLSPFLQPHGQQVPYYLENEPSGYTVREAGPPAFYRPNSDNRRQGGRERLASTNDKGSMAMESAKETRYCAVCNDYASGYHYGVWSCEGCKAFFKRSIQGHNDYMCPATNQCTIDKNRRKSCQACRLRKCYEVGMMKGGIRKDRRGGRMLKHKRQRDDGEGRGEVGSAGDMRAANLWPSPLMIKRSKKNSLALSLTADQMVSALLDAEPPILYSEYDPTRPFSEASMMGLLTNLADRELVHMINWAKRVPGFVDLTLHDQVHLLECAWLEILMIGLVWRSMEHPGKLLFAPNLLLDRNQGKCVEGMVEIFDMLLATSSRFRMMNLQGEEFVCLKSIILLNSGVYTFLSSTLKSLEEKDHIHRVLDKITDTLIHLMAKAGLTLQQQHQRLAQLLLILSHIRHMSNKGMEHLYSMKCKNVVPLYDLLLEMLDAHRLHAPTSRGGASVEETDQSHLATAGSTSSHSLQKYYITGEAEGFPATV
Assay: qHTS assay to identify small molecule antagonists of the estrogen receptor alpha (ER-alpha) signaling pathway using the BG1 cell line in the presence of 0.1 nM 17-beta-estradiol (AID 1259244); note: nearly all actives have a fitted effect of over 50% in size
Conditions: VM7Luc4E2 (BG1) ERE-luciferase, antagonist mode, 0.1 nM E2, 22 h; series mostly up to 92.4 µM; activity change, negative = inhibition: at the top concentration
Method in brief: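 Seeding of stripped-serum-adapted VM7Luc4E2 cells, 24 h attachment, compound transfer, then 0.1 nM final 17beta-estradiol; after 22 h incubation, ONE-Glo reagent and luminescence reading.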

In order of rising “activity change, negative = inhibition” value:
1. COC(=O)/C=C\C(=O)O  -12.5%
2. O=C1CCCCO1  -4.17%
3. CCC/C=C(\C=O)CC  -1.63%
4. CC1CC(=O)CC(C)(C)C1 (stereo not drawn)  -0.971%
5. C=C(C)[C@@H]1CC=C(C)CC1  -0.891%
6. COC(C)(OC)OC  0%
7. CCCCOCC(C)O (stereo not drawn)  0%
8. CCCSSCCC  3.66%
9. CCCc1ccc(O)cc1  4.45%
10. OCCN1CCOCC1  4.98%
11. COP(=O)(O)OP(=O)(O)OC  16.3%
12. CN(C)CCCCl  23.4%
13. C[C@H]1[C@@H](c2ccccc2)NC(=O)N1C  25.3%

In order of falling “activity change, negative = inhibition” value:
1. N#CCC(=O)NN  15.3% [at 42.5 µM]
2. C[C@]12CCC(=O)C=C1CC[C@H]1[C@@H]3CC[C@](O)(C(=O)CO)[C@@]3(C)C[C@H](O)[C@@]12F  14.9% [at 42.5 µM]
3. [O-][n+]1cccc(/C(Cl)=N/OC[C@@H](O)CN2CCCCC2)c1  6.97% [at 42.5 µM]
4. CC1=C(C(=O)O)N2C(=O)[C@@H](NC(=O)[C@H](N)C3=CCC=CC3)[C@H]2SC1  6.25% [at 42.5 µM]
5. Nc1nnnn1-c1ccccc1  5.14% [at 42.5 µM]
6. OC[C@H]1O[C@@H](O[C@@H]2[C@@H](CO)O[C@](O)(CO)[C@H]2O)[C@H](O)[C@@H](O)[C@H]1O  3.17% [at 42.5 µM]
7. CCC(=O)Oc1ccc2c(c1)CC[C@@H]1[C@@H]2CC[C@@]2(C)[C@H]1C[C@@H](OC(=O)CC)[C@@H]2OC(=O)CC  -0.419% [at 42.5 µM]
8. CC(C)Cn1cnc2c1c(=O)n(C)c(=O)n2C  -1.02% [at 42.5 µM]
9. COc1cc(OC)nc(O[C@H](C(=O)O)C(OC)(c2ccccc2)c2ccccc2)n1  -1.34% [at 42.5 µM]
10. O=C(CN1CCNCC1)NC1CCCCC1  -2.86% [at 42.5 µM]
11. Cc1ncc([N+](=O)[O-])n1CC(C)O (stereo not drawn)  -14.4% [at 42.5 µM]
12. CC(C)OC(=O)OCOP(=O)(CO[C@H](C)Cn1cnc2c(N)ncnc21)OCOC(=O)OC(C)C  -20.6% [at 42.5 µM]
13. Nc1nc(-c2ccccc2)c(Br)c(=O)[nH]1  -23.6% [at 42.5 µM]

System: not listed separately
Assay: qHTS assay to identify small molecule phospholipidosis (PLD) inducers (AID 1259344; active = well fitted curve in the direction sought with a large enough effect; an effect the other way counts as inactive or inconclusive)
Conditions: HepG2 phospholipidosis, LipidTOX Red imaging, 24 h; series mostly up to 38.3 µM; PLD induction: at the top concentration
Method in brief: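 Phospholipid accumulation was scored by imaging: fixed, Hoechst-counterstained HepG2 cells stained with LipidTOX Red after 24 h compound exposure at 37 C. Read-outs were pit count and pit intensity per well or per cell, with amiodarone and DMSO controls.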

In order of falling “PLD induction” value:
1. CC(=O)O[C@@H]1CC2CCC1(C)C2(C)C (stereo partly drawn)  1.14%
2. O=C(CN1CCNCC1)NC1CCCCC1  0.169%
3. Cc1ncc([N+](=O)[O-])n1CC(C)O (stereo not drawn)  -0.317%
4. N#CCC(=O)NN  -0.38%
5. Cn1c(=O)c2c(ncn2CCO)n(C)c1=O  -0.405%
6. CC(C)Cn1cnc2c1c(=O)n(C)c(=O)n2C  -0.522%
7. Nc1nc(-c2ccccc2)c(Br)c(=O)[nH]1  -0.637%
8. OC[C@H]1O[C@@H](O[C@@H]2[C@@H](CO)O[C@](O)(CO)[C@H]2O)[C@H](O)[C@@H](O)[C@H]1O  -0.895%
9. Nc1nnnn1-c1ccccc1  -8.47%

For `CC1=C(C(=O)O)N2C(=O)[C@@H](NC(=O)[C@H](N)C3=CCC=CC3)[C@H]2SC1`, the PLD induction was 0.229% [at 7.66 µM].

With `C[C@]12CCC(=O)C=C1CC[C@H]1[C@@H]3CC[C@](O)(C(=O)CO)[C@@]3(C)C[C@H](O)[C@@]12F` the outcome was “inactive”.
In the case of `CC(C)OC(=O)OCOP(=O)(CO[C@H](C)Cn1cnc2c(N)ncnc21)OCOC(=O)OC(C)C`, the outcome is reported as “inactive”.
